Reference: PubChem BioAssay (Tox21)
Inconclusive results are not listed. Active and inactive are the calls of the source. Unless noted, the call rests on the fitted dose curve; in most records, active means well fitted curve in the direction sought with a large enough effect in the repeat runs; inconclusive means weak or mixed curves; inactive means no such curve, though single readings can be large; an effect the other way counts as inactive or inconclusive.

Key:
[1] = qHTS assay for small molecules that induce genotoxicity in human embryonic kidney cells expressing luciferase-tagged ATAD5 (AID 651632); further: on the % scale 0 is the no-effect control and ±100 the full control effect; nearly all actives have a fitted effect of over 15% in size
How it was run: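 A rise in luciferase signal from ATAD5-tagged HEK293T cells marks genetic stress. Cells were exposed to compounds for 16 hr at 37C, 5% CO2, then luciferase was quantified after a 30 min room-temperature incubation with Amplite.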

[2] = qHTS assay for small molecule agonists of the p53 signaling pathway - cell viability (AID 651633; calls by dose curve;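 further: p53RE-bla HCT reporter cells with a stable beta-lactamase p53 reporter; series mostly up to about 83 µM; on the % scale 0 is the no-effect control and ±100 the full control effect; nearly all actives have a fitted effect of over 30% in size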)
How it was run: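 Viability counter-read: CellTiter-Glo luminescence (30 min, room temperature) in the same p53RE-bla plates. These plates had been exposed to compounds for 16 h at 37 C.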

[3] = qHTS assay for small molecules that induce genotoxicity in human embryonic kidney cells expressing luciferase-tagged ATAD5 - cell viability (AID 651634; calls by dose curve; further: on the % scale 0 is the no-effect control and ±100 the full control effect; nearly all actives have a fitted effect of over 25% in size)
How it was run: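 Cytotoxicity counter-readout: after 15.5 hr compound treatment at 37C, live-cell protease activity in ATAD5-luciferase HEK293T cells measured by CellTiter-Fluor fluorescence, 30 min development at 37C.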

[4] = qHTS assay for small molecule disruptors of the mitochondrial membrane potential - cell viability (AID 720634; calls by dose curve;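 further: human HepG2 liver cancer cells; series mostly up to about 83 µM; on the % scale 0 is the no-effect control and ±100 the full control effect; nearly all actives have a fitted effect of over 20% in size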)
How it was run: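 Cytotoxicity was quantified from ATP content by CellTiter-Glo luminescence in the same wells as the MMP dye read-out. HepG2 (2,000 cells/well) were plated overnight and exposed to compounds for 1 hr at 37 C.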

[5] = qHTS assay to test for compound auto fluorescence at 590 nm (red) in HepG2 cells (AID 720674); further: on the % scale 0 is the no-effect control and ±100 the full control effect
How it was run: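 We screened compounds on adherent HepG2 cells, incubating them for an hour at 37 C in 5% CO2 before reading emission at 590 nm under 540 nm excitation; values reflect equivalence to Rose Bengal sodium fluorescence.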

[6] = qHTS assay to test for compound auto fluorescence at 535 nm (green) in HepG2 cells (AID 720675); further: on the % scale 0 is the no-effect control and ±100 the full control effect
[7] = qHTS assay to test for compound auto fluorescence at 460 nm (blue) in HEK293 cells (AID 720678); further: on the % scale 0 is the no-effect control and ±100 the full control effect
How it was run: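 Cells were seeded and left to adhere for 4-5 hr at 37C. Compounds were then pin-transferred. After an overnight incubation at 37C under 5% CO2, intrinsic fluorescence at 405/460 nm was measured and referenced to triamterene.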

[8] = qHTS assay to test for compound auto fluorescence at 590 nm (red) in HEK293 cells (AID 720679); further: on the % scale 0 is the no-effect control and ±100 the full control effect
How it was run: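 Each well held 2,000 HEK293 cells in medium containing 10% dialyzed FBS. Following 4-5 hr attachment at 37C, 23 nL test compound or DMSO was added; plates sat overnight, and red fluorescence (540/590nm) was recorded.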

[9] = qHTS assay to test for compound auto fluorescence at 535 nm (green) in HEK293 cells (AID 720680); further: on the % scale 0 is the no-effect control and ±100 the full control effect
[10] = qHTS assay to test for compound auto fluorescence at 460 nm (blue) in HEK293 cell free culture (AID 720681); further: on the % scale 0 is the no-effect control and ±100 the full control effect
How it was run: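 Blue fluorescence (Ex 405/Em 460 nm, triamterene-equivalent) was read immediately after pin transfer of compound or DMSO into medium (DMEM, 10% FBS) without cells.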

[11] = qHTS assay to test for compound auto fluorescence at 535 nm (green) in HEK293 cell free culture (AID 720682); further: on the % scale 0 is the no-effect control and ±100 the full control effect
How it was run: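 Green-channel intensity (Ex/Em 485/535 nm) was recorded from compound-treated wells containing only DMEM with 10% FBS. Fluorescein provided the equivalency standard.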

[12] = qHTS assay to test for compound auto fluorescence at 590 nm (red) in HEK293 cell free culture (AID 720683); further: on the % scale 0 is the no-effect control and ±100 the full control effect
How it was run: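 Red-channel autofluorescence of compounds in culture medium (DMEM, 10% FBS), no cells, measured at 540/590 nm. Rose Bengal sodium is the reference fluorophore for equivalence.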

[13] = qHTS assay to test for compound auto fluorescence at 590 nm (red) in HepG2 cell free culture (AID 720684); further: on the % scale 0 is the no-effect control and ±100 the full control effect
How it was run: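 No cells present: MEM + 10% FBS only. Compound pinned in, red label read (540/590 nm). Activity = fluorescence equivalent to Rose Bengal sodium.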

[14] = qHTS assay to test for compound auto fluorescence at 460 nm (blue) in HepG2 cell free culture (AID 720685); further: on the % scale 0 is the no-effect control and ±100 the full control effect
How it was run: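 Cell-free plates of MEM plus 10% FBS received 23 nL compound or DMSO vehicle; blue-channel (405/460 nm) intensity scored against triamterene as reference fluorophore.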

[15] = qHTS assay to test for compound auto fluorescence at 535 nm (green) in HepG2 cell free culture (AID 720686); further: on the % scale 0 is the no-effect control and ±100 the full control effect
[16] = qHTS assay to test for compound auto fluorescence at 460 nm (blue) in HepG2 cells (AID 720687); further: on the % scale 0 is the no-effect control and ±100 the full control effect
How it was run: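 Blue-channel autofluorescence (Ex/Em 405/460 nm, triamterene-equivalent) was measured after 1 hr compound exposure at 37 C, 5% CO2. Cells were HepG2, plated overnight at 37 C in MEM plus 10% FBS.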

[17] = biological target: Glucocorticoid receptor (Homo sapiens) (UniProt P04150); assay: qHTS assay to identify small molecule agonists of the glucocorticoid receptor (GR) signaling pathway (AID 720691; active means well fitted activation curve with a large enough effect in the signal ratio in the repeat runs, not every such curve was filed as active; the % refers to the signal ratio; further: on the % scale 0 is the no-effect control and ±100 the full control effect)
Sequence of Glucocorticoid receptor (Homo sapiens) (P04150 whole entry, looked up): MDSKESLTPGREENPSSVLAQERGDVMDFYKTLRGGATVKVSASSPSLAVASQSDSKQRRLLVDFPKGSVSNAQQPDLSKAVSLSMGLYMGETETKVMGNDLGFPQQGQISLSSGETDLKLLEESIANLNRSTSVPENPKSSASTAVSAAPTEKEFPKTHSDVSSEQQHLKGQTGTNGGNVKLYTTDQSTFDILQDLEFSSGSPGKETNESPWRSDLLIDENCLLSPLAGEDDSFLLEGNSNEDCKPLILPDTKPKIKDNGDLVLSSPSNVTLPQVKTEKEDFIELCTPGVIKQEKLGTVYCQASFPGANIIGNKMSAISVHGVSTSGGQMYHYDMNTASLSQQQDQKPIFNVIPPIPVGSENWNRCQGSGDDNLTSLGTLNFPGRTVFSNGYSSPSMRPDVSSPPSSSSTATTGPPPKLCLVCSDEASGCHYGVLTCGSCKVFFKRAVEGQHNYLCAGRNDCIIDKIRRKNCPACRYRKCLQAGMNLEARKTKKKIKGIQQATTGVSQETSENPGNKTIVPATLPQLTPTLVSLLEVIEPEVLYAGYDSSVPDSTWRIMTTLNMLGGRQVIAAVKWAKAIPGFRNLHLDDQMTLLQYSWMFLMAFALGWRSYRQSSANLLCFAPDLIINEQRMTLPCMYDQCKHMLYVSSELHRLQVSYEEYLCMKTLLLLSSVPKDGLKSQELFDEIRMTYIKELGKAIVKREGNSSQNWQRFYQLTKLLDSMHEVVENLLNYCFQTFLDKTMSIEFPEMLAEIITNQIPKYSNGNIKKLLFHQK
How it was run: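 Agonist-mode qHTS in HeLa cells stably expressing a glucocorticoid-response-element beta-lactamase reporter. Fluorescence intensity read with FRET substrate (2 h, room temperature) after 18 h compound treatment at 37 C.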

[18] = biological target: Glucocorticoid receptor (Homo sapiens) (UniProt P04150); assay: qHTS assay to identify small molecule antagonists of the glucocorticoid receptor (GR) signaling pathway (AID 720692; active means well fitted inhibition curve with a large enough effect in the signal ratio in the repeat runs, not every such curve was filed as active; the % refers to the signal ratio; further: on the % scale 0 is the no-effect control and ±100 the full control effect)
How it was run: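 Inhibition of dexamethasone-driven (5 nM final) beta-lactamase expression was measured in GRE-reporter HeLa cells over 18 h at 37C. Fluorescence was read after 2 h with the B/G FRET substrate at room temperature.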

[19] = qHTS assay for small molecule disruptors of the mitochondrial membrane potential (AID 720635); further: potency means the concentration at half of the fitted maximal effect
How it was run: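 Mitochondrial membrane potential tracked with Mito-MPS dye, red aggregates (ex 540/em 590 nm) against green monomers (ex 490/em 535 nm). Compound treatment 1 hr at 37C, dye 30 min in HepG2.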

CC(C)(N)Cc1ccc(Cl)cc1
inactive: outcome [1] | Potency [2] | Potency [3] | Potency [4] | outcome [5] | outcome [6] | outcome [7] | outcome [8] | outcome [9] | outcome [10] | outcome [11] | outcome [12] | outcome [13] | outcome [14] | outcome [15] | outcome [16]

CN(C)C1CCCCC1
inactive: Potency [2] | Potency [3] | Potency [4] | outcome [5] | outcome [6] | outcome [7] | outcome [8] | outcome [9] | outcome [10] | outcome [11] | outcome [12] | outcome [13] | outcome [14] | outcome [15] | outcome [16] | Potency [17] | Potency [18]

CCC1(c2cccc(O)c2)CCCCN(C)C1 (stereo unspecified)
inactive: outcome [1] | Potency [2] | Potency [4] | fluorescence, relative to Rose Bengal [5] 0.128% [at 18.6 µM] | fluorescence, % of fluorescein control [6] 0.0413% [at 18.6 µM] | fluorescence, % of triamterene [7] 0.018% [at 18.6 µM] | fluorescence, % of fluorescent control [8] 0.162% [at 18.6 µM] | fluorescence, % of fluorescein [9] -0.0115% [at 18.6 µM] | fluorescence, % of fluorescent control [10] 0.0294% [at 18.6 µM] | fluorescence, % of fluorescent control [12] 0.0544% [at 18.6 µM] | fluorescence, % of Rose Bengal [13] 0.0113% [at 18.6 µM] | fluorescence, % of fluorescent control [14] 0.002% [at 18.6 µM] | fluorescence, % of fluorescein control [15] -0.0769% [at 18.6 µM] | fluorescence, % of fluorescent control [16] -0.0146% [at 18.6 µM] | Potency [18]

NNCc1ccccc1
inactive: Potency [2] | Potency [4] | outcome [5] | outcome [6] | outcome [7] | outcome [8] | outcome [10] | outcome [11] | outcome [12] | outcome [13] | outcome [14] | outcome [15] | outcome [16] | Potency [17]
active: Potency [19] 24.8 µM

O=C(O)c1c(Cl)ccc2cc(Cl)cnc12
inactive: outcome [1] | Potency [4] | outcome [5] | outcome [6] | outcome [7] | outcome [8] | outcome [9] | outcome [10] | outcome [11] | outcome [12] | outcome [13] | outcome [14] | outcome [15] | outcome [16]

C(COCC1CO1)OCC1CO1 (stereo unspecified)
inactive: outcome [1] | Potency [2] | Potency [3] | Potency [4] | outcome [5] | outcome [6] | outcome [7] | outcome [8] | outcome [9] | outcome [10] | outcome [11] | outcome [12] | outcome [13] | outcome [14] | outcome [15] | outcome [16] | Potency [17] | Potency [18]

ClCCCCCCCl
inactive: outcome [1] | Potency [4] | outcome [5] | outcome [6] | outcome [7] | outcome [8] | outcome [9] | outcome [10] | outcome [11] | outcome [12] | outcome [14] | outcome [15] | outcome [16] | Potency [17] | Potency [18]

Cc1ccc(Cl)c(O)c1
inactive: outcome [1] | Potency [2] | Potency [3] | Potency [4] | outcome [5] | outcome [6] | outcome [7] | outcome [8] | outcome [9] | outcome [10] | outcome [12] | outcome [13] | outcome [14] | outcome [15] | outcome [16] | Potency [18]
